Reference: PubChem BioAssay (EPA / NIEHS)
Several values for one entry are separate records, joined by “and”; a condition that tells them apart may be missing. Equal values may be shown once. Activity calls are given as the source filed them. The calls were made as follows: active = hit-call score of the fitted dose curve at least 0.9, where 1 is the maximum; inactive = score below 0.9.

Key:
[1] = read-out: Vascular endothelial growth factor receptor 2 (Homo sapiens) (UniProt P35968); experiment: BSK_4H_VEGFRII: BioMAP Diversity Plus: 4H Assay for Vascular endothelial growth factor receptor 2 (VEGFR2) Biomarker Activity (AID 2283031); details: primary human endothelial cells (HUVEC); actives raise or lower the signal;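 as to AC50: cell-surface VEGFR2 protein level quantified by ELISA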
Summary of the method: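 ELISA read-out of VEGFRII in primary human umbilical vein endothelium, taken 24 h after chemical treatment. Responses are expressed relative to DMSO, with bidirectional fitting.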

[2] = read-out: Human Leukocyte Antigen - DR isotype (HLADR), HLA-DRA (gene 3122); experiment: BSK_BE3C_HLADR: BioMAP Diversity Plus: BE3C Assay for Human Leukocyte Antigen - DR isotype (HLADR) Biomarker Activity (AID 2283032); details: primary human bronchial epithelial cells; actives raise or lower the signal
Summary of the method: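 BioMAP BE3C format: human bronchial epithelium, 24 h compound treatment, ELISA detection of HLA-DR, with bidirectional analysis relative to DMSO.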

[3] = read-out: Vascular cell adhesion molecule 1 (VCAM1), VCAM1 (gene 7412); experiment: BSK_4H_VCAM1: BioMAP Diversity Plus: 4H Assay for Vascular cell adhesion molecule 1 (VCAM1) Biomarker Activity (AID 2283033); details: primary human endothelial cells (HUVEC); actives raise or lower the signal
Summary of the method: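 In this human endothelial (HUVEC) system, biomarker ELISA was run 24 h after compound addition, and total protein in parallel wells was assessed by SRB at 560 nm; DMSO served as negative control.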

[4] = read-out: Interferon-gamma inducible Protein 10 (IP10), CXCL10 (gene 3627); experiment: BSK_BE3C_IP10: BioMAP Diversity Plus: BE3C Assay for Interferon-gamma inducible Protein 10 (IP10) Biomarker Activity (AID 2283034); details: primary human bronchial epithelial cells; actives raise or lower the signal
Summary of the method: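 BE3C cells (human bronchial epithelial, primary); 24 h exposure; ELISA for IP-10; DMSO-referenced bidirectional fit.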

[5] = read-out: Monokine induced gamma interferon (MIG), CXCL9 (gene 4283); experiment: BSK_BE3C_MIG: BioMAP Diversity Plus: BE3C Assay for Monokine induced gamma interferon (MIG) Biomarker Activity (AID 2283035); details: primary human bronchial epithelial cells; actives raise or lower the signal
Summary of the method: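 hu bronchial epithelial 1° cells, 24 h cpd; MIG by ELISA; bidirectional fit, DMSO = baseline.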

[6] = read-out: Transforming growth factor beta 1 (TGFb1), TGFB1 (gene 7040); experiment: BSK_BE3C_TGFb1: BioMAP Diversity Plus: BE3C Assay for Transforming growth factor beta 1 (TGFb1) Biomarker Activity (AID 2283036); details: primary human bronchial epithelial cells; actives raise or lower the signal
Summary of the method: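 TGF-b1 measured via ELISA, 24 h after chemical dosing of human bronchial epithelial cells (BE3C). Overt cytotoxicity assessed in parallel by SRB (0.1%, TCA-fixed, 560 nm); analysis bidirectional relative to DMSO.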

[7] = read-out: Plasminogen activator inhibitor-1 (PAI1), SERPINE1 (gene 5054); experiment: BSK_BE3C_PAI1: BioMAP Diversity Plus: BE3C Assay for Plasminogen activator inhibitor-1 (PAI1) Biomarker Activity (AID 2283037); details: primary human bronchial epithelial cells; actives raise or lower the signal
Summary of the method: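 In this multiplexed primary-cell system, bronchial epithelial cells receive test chemical and are sampled at 24 h. PAI-1 is read by ELISA, with DMSO serving as negative control for bidirectional fitting.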

[8] = read-out: urokinase plasminogen activator (uPA), PLAU (gene 5328); experiment: BSK_BE3C_uPA: BioMAP Diversity Plus: BE3C Assay for urokinase plasminogen activator (uPA) Biomarker Activity (AID 2283038); details: primary human bronchial epithelial cells; actives raise or lower the signal
Summary of the method: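 Bronchial epithelial cells (human, primary); chemical 24 h; uPA by ELISA; bidirectional fit vs DMSO. SRB (0.1%, after 10% TCA fixation, 560 nm) in parallel cultures for cytotoxicity.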

[9] = read-out: Urokinase-type plasminogen activator receptor (uPAR), PLAUR (gene 5329); experiment: BSK_BE3C_uPAR: BioMAP Diversity Plus: BE3C Assay for Urokinase-type plasminogen activator receptor (uPAR) Biomarker Activity (AID 2283039); details: primary human bronchial epithelial cells; actives raise or lower the signal
Summary of the method: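 Chemically treated human bronchial epithelial cells (lung primary) are assayed for uPAR by ELISA after 24 h, with data fitted in both directions using DMSO as negative control.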

[10] = read-out: Interleukin-6 (IL6), IL6 (gene 3569); experiment: BSK_CASM3C_IL6: BioMAP Diversity Plus: CASM3C Assay for Interleukin-6 (IL6) Biomarker Activity for (AID 2283040); details: primary human coronary artery smooth muscle cells; actives raise or lower the signal

Measured: AC50

O=C(Nc1ccc2[nH]ccc2c1)c1cc2cc(F)ccc2n1Cc1cccc(F)c1
inactive: [6] | [8]
active: [1] 8.6 µM | [2] 5.82 µM | [3] 8.66 µM | [4] 8.41 µM | [5] 8.22 µM | [7] 5.51 µM | [9] 6.74 µM | [10] 33.5 µM

COP(=S)(OC)Oc1cc(Cl)c(Cl)cc1Cl
active: [3] 24.9 µM | [4] 19.1 µM | [7] 8.51 µM
not listed: [5]
inactive: all other assays above

CN(C)N=O
not listed: [3]
inactive: all other assays above

CC(=O)[O][Hg][c]1ccccc1
active: [2] 0.355 µM | [4] 0.94 µM | [5] 2.01 µM | [6] 0.148 µM | [7] 1.42 µM | [8] 1.06 µM | [9] 1.8 µM | [10] 3.56 µM

CC(C)(C)CC(C)(C)c1ccc(O)cc1
inactive: [1]
active: [2] 19.3 µM | [4] 16.6 µM | [6] 14.7 µM | [7] 30.9 µM | [8] 26.6 µM | [9] 30 µM | [10] 12 µM

CC(C)c1ccc(CO)cc1
not listed: [3] | [5]
inactive: all other assays above

CCSC(C)CC1CC(=O)C(C(CC)=NOC/C=C/Cl)=C(O)C1 (stereo not given)
not listed: [3] | [5]
inactive: all other assays above

COP(=S)(OC)Oc1ccc(Sc2ccc(OP(=S)(OC)OC)cc2)cc1
active: [2] 8.14 µM | [4] 18.2 µM
not listed: [3] | [5]
inactive: all other assays above

ClC(Cl)=C(Cl)C(Cl)=C(Cl)Cl
active: [1] 31.1 µM | [2] 26.9 µM | [4] 31.5 µM | [7] 20 µM | [8] 20 µM | [10] 3.97 µM
inactive: [6] | [9]

CC(C)(OO)c1ccccc1
not listed: [3] | [5]
inactive: all other assays above

CCNc1nc(NC(C)(C)C)nc(SC)n1
not listed: [1] | [3] | [5]
inactive: all other assays above

C=C(C)C(=O)[O][Sn]([CH2]CCC)([CH2]CCC)[CH2]CCC
active: [2] 0.148 µM | [4] 0.336 µM | [6] 0.146 µM | [7] 0.146 µM | [8] 0.215 µM | [9] 0.146 µM | [10] 0.148 µM

C[C@@H]1C[C@@H]([C@H](O)CC2CC(=O)NC(=O)C2)C(=O)[C@@H](C)C1
active: [1] 8.73 µM | [2] 4.95 µM | [4] 8.61 µM | [6] 2.83 µM | [7] 1.63 µM | [8] 6.45 µM | [9] 4.03 µM | [10] 1.27 µM

O=C(OC1CCCCC1)c1ccccc1C(=O)OC1CCCCC1
active: [1] 9.97 µM | [2] 13 µM | [4] 20.9 µM
not listed: [3] | [5]
inactive: all other assays above

ClC1=C(Cl)[C@]2(Cl)[C@H]3[C@H]([C@H]4C=C[C@H]3C4)[C@@]1(Cl)C2(Cl)Cl
active: [1] 2.01 µM | [2] 13.1 µM | [6] 3.12 µM | [7] 3.97 µM
inactive: [5] | [8] | [9] | [10]

O=C(O)CCC(F)(C(F)(F)F)C(F)(F)F
not listed: [3] | [5] | [6]
inactive: all other assays above

O=Cc1cccc(Oc2ccccc2)c1
not listed: [3] | [5]
inactive: all other assays above

Oc1ccc(-c2ccccc2)cc1
not listed: [3] | [5] | [10]
inactive: all other assays above

Oc1cccc2cccnc12
active: [2] 3.53 µM | [4] 3.88 µM | [6] 5.43 µM | [7] 3.45 µM | [8] 3.44 µM | [9] 4.95 µM
inactive: [1] | [10]

CCC(C)(C)c1ccc(O)c(C(C)(C)CC)c1
active: [2] 25.2 µM | [4] 19 µM | [6] 20 µM | [7] 31.4 µM | [8] 32.4 µM | [9] 36.6 µM | [10] 29.4 µM
inactive: [1]

NC(=O)O
not listed: [3] | [5]
inactive: all other assays above

CC(=O)OC(c1ccccc1)C(Cl)(Cl)Cl (stereo not given)
not listed: [3] | [6]
inactive: all other assays above

COc1cc(OC)nc(NC(=O)NS(=O)(=O)c2ncccc2C(=O)N(C)C)n1
not listed: [3] | [5]
inactive: all other assays above

COC[C@H](C)N(C(=O)CCl)c1c(C)csc1C
not listed: [3] | [5]
inactive: all other assays above

CCCCCCCCc1ccc(O)cc1
active: [2] 33 µM | [3] 33.2 µM | [4] 31.9 µM | [6] 30.5 µM | [7] 33.9 µM | [8] 32.7 µM | [9] 32.5 µM | [10] 20.1 µM

Nc1ncc([N+](=O)[O-])s1
not listed: [3] | [5]
inactive: all other assays above

CC1(C)Cc2cccc(O)c2O1
not listed: [3] | [5]
inactive: all other assays above

O=C(O)C(Cl)(Cl)Cl
not listed: [3] | [5]
inactive: all other assays above

O=C(O)C(F)(F)C(F)(F)C(F)(F)C(F)(F)C(F)(F)C(F)(F)C(F)(F)C(F)(F)C(F)(F)C(F)(F)F
active: [2] 9.29 µM and 4.71 µM and 4.92 µM | [4] 8.5 µM and 2.27 µM and 2.29 µM | [6] 8.28 µM | [7] 12.3 µM and 2.33 µM and 1.73 µM | [8] 11.6 µM and 6.21 µM and 5.27 µM | [9] 26 µM and 5.6 µM and 5.59 µM
inactive: [1] | [10]

Cc1ccccc1N
not listed: [3] | [8]
inactive: all other assays above

CC(C)CCCCCCOC(=O)c1ccccc1C(=O)OCCCCCCC(C)C
not listed: [3]
inactive: all other assays above

CCOP(=S)(OCC)SCCS(=O)(=O)CC
not listed: [3] | [5]
inactive: all other assays above

C(=NC1CCCCC1)=NC1CCCCC1
inactive: [6] | [7]
active: [2] 20 µM | [4] 20 µM | [8] 31.8 µM | [9] 20 µM | [10] 36.8 µM

Nc1cccc2ccccc12
active: [4] 20 µM
not listed: [1] | [3]
inactive: all other assays above

COP(=S)(OC)Oc1c(Cl)cc(C)cc1Cl
not listed: [3]
inactive: all other assays above

CC(C)(C)c1cc(O)ccc1O
active: [2] 18.3 µM | [4] 26.9 µM | [7] 14 µM
not listed: [3]
inactive: all other assays above
